Measured values taken from PubChem BioAssay.
Unmarked numbers belong to inactive results. The rule behind the calls is not given here. Where a SMILES comes first, the peptide text is derived from it. [ ]: non-standard residue; d: D form. The star is where a group is joined. ξ: configuration not given here. Cbz = O=C(OCc1ccccc1)*; ξK = NCCCCC(N)C(=O)O

Biological target: Pantothenate synthetase (Mycobacterium tuberculosis (strain ATCC 25618 / H37Rv)) (UniProt P9WIL5)
Experiment: Coupled enzyme confirmation of inhibitors against recombinant Mtb PanC (AID 375);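 note: 0% = full reaction with vehicle and 100% = no enzyme background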
Settings: coupled enzyme assay; at 10 µM, hits give high values

Sequence of Pantothenate synthetase (Mycobacterium tuberculosis (strain ATCC 25618 / H37Rv)) (P9WIL5 whole entry, looked up): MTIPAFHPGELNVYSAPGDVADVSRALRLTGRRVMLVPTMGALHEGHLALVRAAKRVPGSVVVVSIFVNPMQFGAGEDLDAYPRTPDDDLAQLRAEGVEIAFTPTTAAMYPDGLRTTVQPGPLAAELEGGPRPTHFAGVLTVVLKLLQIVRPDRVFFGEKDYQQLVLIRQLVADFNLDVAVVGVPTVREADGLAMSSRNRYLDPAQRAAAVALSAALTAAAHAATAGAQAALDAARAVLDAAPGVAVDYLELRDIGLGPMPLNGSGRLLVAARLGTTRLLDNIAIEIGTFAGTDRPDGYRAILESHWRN

| SMILES | inhibition [%] |
| --- | --- |
| CCCC(=O)Nc1cnc(NC(=O)c2cccc(F)c2)cc1C | 0 |
| CCOC(=O)C(C)On1c(SC(C)C(=O)OCC)nc2ccccc2c1=O (centres undefined) | 0 |
| Cc1nn(Cc2ccccc2)c(C)c1NC(=O)c1cc(-c2ccco2)on1 | 3 |
| O=C1NC(Cc2c[nH]c3ccccc23)C(=O)N1CCOc1ccccc1 (centres undefined) | 2 |
| CCOC(=O)C1=C(C)NC(=O)C(C#N)C1c1ccco1 (centres undefined) | 5 |
| Cc1ccccc1OCc1nnc(SCC(=O)NCc2ccccc2)n1C | 0 |
| O=c1[nH]c(SCc2cc(=O)n3ccccc3n2)nc2c1CCC2 | 4 |
| O=C1C=C(NCc2ccco2)C2(CCCCC2)O1 | 0 |
| Cn1c2ccccc2c2c(C(=O)NCCCN3CCCC3=O)cn(C3CCCCC3)c(=O)c21 | 8 |
| Cc1c(Cl)cccc1N1C(=O)c2ccccc2C1=O | 0 |
| C=CCN1C(=O)/C(=C2\SC(N3CCOCC3)=NC2=O)c2cc(Br)ccc21 | 0 |
| COc1ccc(N2CCN(C(=O)c3c(-c4ccccc4)noc3C)CC2)cc1 | 0 |
| Nc1nc2n(n1)C(c1c(F)cccc1Cl)CC(c1ccc(F)cc1)N2 (centres undefined) | 1 |
| Cc1csc(NC(=O)CCS(=O)(=O)c2ccc(Br)cc2)n1 | 2 |
| Cc1ccc2nc(NC(=O)C3CCN(S(=O)(=O)c4cccc5nsnc45)CC3)sc2c1 | 4 |
| Cc1nc2c(o1)CCc1ccccc1C2O (centres undefined) | 0 |
| CCOC(=O)N1CCC(NC(=O)C2CCC(Cn3c(=O)[nH]c4ccccc4c3=O)CC2)CC1 (centres undefined) | 9 |
| COc1ccc2c(c1)C1(C)CC(C)(C)N2C(=O)N1c1ccccc1 (centres undefined) | 4 |
| CS(=O)(=O)N(Cc1ccco1)CC(O)Cn1c2ccccc2c2ccccc21 (centres undefined) | 0 |
| O=C(Cn1cc2c(n1)CCCCC2)N1CCc2ccccc2C1 | 0 |

| SMILES | inhibition [%] |
| --- | --- |
| O=C(NCc1ccco1)C1CCN(c2ccc(N3CCOCC3)nn2)CC1 | 0 |
| Cc1cc(NC(=O)CSc2nc(C3CC3)nc3sc4c(c23)CCC(C)C4)no1 (centres undefined) | 6 |
| CCCn1c(SCC(=O)Nc2cc(C)on2)nc2c1c(=O)n(C)c(=O)n2C | 0 |
| COc1ccc(-c2[nH]c(-c3cccc(OC)c3)nc2SCC(=O)NCc2ccco2)cc1 | 1 |
| COc1ccc(OC)c(-c2cc(C(=O)NCc3cccs3)no2)c1 | 0 |
| Cc1cc(C)n(-c2nc3ccccc3c(=O)n2OCCOc2ccccc2)n1 | 3 |
| CCN=C1SC(CC(=O)Nc2ccccc2)C(=O)N1CC (centres undefined) | 5 |
| CCOc1ccc(NC(=O)CN2C(=O)C3CCCN3C2=O)cc1 (centres undefined) | 0 |
| COCCOC(=O)c1cc(C(=O)c2cc(F)ccc2O)coc1=N | 2 |
| Cn1c(=O)c2c(nc(N3CCN(c4ccccc4)CC3)n2CCCc2ccccc2)n(C)c1=O | 0 |
| CCCNS(=O)(=O)c1ccc(C(=O)NCC2CCCO2)cc1 (centres undefined) | 0 |
| Cc1ccc2nc(NC(=O)CN(C)S(=O)(=O)c3cccc4nsnc34)sc2c1 | 0 |
| CCOc1ccc(C(=O)Nc2cc(C)on2)cc1OCC | 6 |
| CCCOC(=O)c1[nH]c2c(c1C)C(=O)CC(c1ccc(OC)c(OC)c1)C2 (centres undefined) | 0 |
| COC(=O)C(CCCCNC(=O)OCc1ccccc1)NC(=O)CN (centres undefined) (H-Gly-[ξK](Cbz)-OMe) | 0 |
| COc1ccc(CC(NC(C)=O)C(=O)N2CCN(C(=O)N(C(C)C)C(C)C)CC2)cc1 (centres undefined) | 0 |
| O=C(CC1(O)C(=O)Nc2ccccc21)c1ccc2c(c1)OCO2 (centres undefined) | 0 |
| O=c1oc2ccccc2c2c1ncn2-c1ccccc1 | 0 |
| COc1cc(NC2=CC(=O)CC(C)(C)C2)cc(OC)c1 | 0 |
